Assay results: publication PMC11006913

biological target: ALX3 (Homo sapiens, UniProt O95076 139-225, L168Q); assay: PBM; 200 nM protein, PBS; conditions: dsDNA, one strand shown
Sequence (O95076 139-225 L168Q): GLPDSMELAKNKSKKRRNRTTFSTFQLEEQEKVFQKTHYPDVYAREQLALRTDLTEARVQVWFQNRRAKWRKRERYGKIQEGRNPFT

Sequence	binding signal
ACCCGGGT	8.02 upbm affinity estimate (log intensity, higher = more binding, comparable within an allelic series)
GCACCCCC	7.58 upbm affinity estimate (log intensity, higher = more binding, comparable within an allelic series)
CAGTTACG	8.09 upbm affinity estimate (log intensity, higher = more binding, comparable within an allelic series)
AGAGGGGG	7.69 upbm affinity estimate (log intensity, higher = more binding, comparable within an allelic series)
CTCCAGCC	7.62 upbm affinity estimate (log intensity, higher = more binding, comparable within an allelic series)
ACCAGCGG	7.79 upbm affinity estimate (log intensity, higher = more binding, comparable within an allelic series)
CGGCCCAG	7.67 upbm affinity estimate (log intensity, higher = more binding, comparable within an allelic series)
CGCTCCCC	7.75 upbm affinity estimate (log intensity, higher = more binding, comparable within an allelic series)
CCGCGGAC	7.7 upbm affinity estimate (log intensity, higher = more binding, comparable within an allelic series)
AGGGGGGC	7.62 upbm affinity estimate (log intensity, higher = more binding, comparable within an allelic series)
AGGCACGC	7.71 upbm affinity estimate (log intensity, higher = more binding, comparable within an allelic series)
CCCCCCAA	7.64 upbm affinity estimate (log intensity, higher = more binding, comparable within an allelic series)
GGATGGCC	7.73 upbm affinity estimate (log intensity, higher = more binding, comparable within an allelic series)
ACCCCCGC	7.66 upbm affinity estimate (log intensity, higher = more binding, comparable within an allelic series)
CAGTCGCA	7.89 upbm affinity estimate (log intensity, higher = more binding, comparable within an allelic series)
ACCGCGGT	7.86 upbm affinity estimate (log intensity, higher = more binding, comparable within an allelic series)
GCTTCGAC	7.79 upbm affinity estimate (log intensity, higher = more binding, comparable within an allelic series)
AGCGGGAC	7.62 upbm affinity estimate (log intensity, higher = more binding, comparable within an allelic series)
ACCGGTTA	8.24 upbm affinity estimate (log intensity, higher = more binding, comparable within an allelic series)
GCTCTGCC	7.72 upbm affinity estimate (log intensity, higher = more binding, comparable within an allelic series)
CAGCACCC	7.75 upbm affinity estimate (log intensity, higher = more binding, comparable within an allelic series)
GGCAGTTA	8.19 upbm affinity estimate (log intensity, higher = more binding, comparable within an allelic series)
CTTAATTC	9.59 upbm affinity estimate (log intensity, higher = more binding, comparable within an allelic series)
CCCGAGAG	7.74 upbm affinity estimate (log intensity, higher = more binding, comparable within an allelic series)
AGCCGGCG	7.66 upbm affinity estimate (log intensity, higher = more binding, comparable within an allelic series)
GCGCGAGC	7.77 upbm affinity estimate (log intensity, higher = more binding, comparable within an allelic series)

biological target: HOXD13 (Homo sapiens, UniProt P35453 263-343, T313A); assay: PBM; 200 nM protein, PBS; conditions: dsDNA, one strand shown
Sequence (P35453 263-343 T313A): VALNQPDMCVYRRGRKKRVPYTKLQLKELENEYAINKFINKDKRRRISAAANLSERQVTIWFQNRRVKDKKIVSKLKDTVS

Sequence	binding signal
TATTAAAA	11.8 upbm affinity estimate (log intensity, higher = more binding, comparable within an allelic series)
GCTTCGAC	9.54 upbm affinity estimate (log intensity, higher = more binding, comparable within an allelic series)
TTATTAAA	11.7 upbm affinity estimate (log intensity, higher = more binding, comparable within an allelic series)

biological target: T1, NKX2-6 (Homo sapiens, UniProt A6NCS4 118-204, F151L); assay: PBM; 200 nM protein, PBS; conditions: dsDNA, one strand shown
T1 sequence: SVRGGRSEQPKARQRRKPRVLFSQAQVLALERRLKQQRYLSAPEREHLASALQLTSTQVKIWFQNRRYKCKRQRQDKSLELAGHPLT

Sequence	binding signal
GCACCCCC	9.15 upbm affinity estimate (log intensity, higher = more binding, comparable within an allelic series)
AATTGTCC	9.84 upbm affinity estimate (log intensity, higher = more binding, comparable within an allelic series)
CGGCCCAG	9.1 upbm affinity estimate (log intensity, higher = more binding, comparable within an allelic series)

biological target: ALX3 (Homo sapiens, UniProt O95076 139-225, L168V); assay: PBM; 200 nM protein, PBS; conditions: dsDNA, one strand shown
Sequence (O95076 139-225 L168V): as the sequence (O95076 139-225 L168Q) above, with Q30V counted along it

Sequence	binding signal
ACCCGGGT	7.92 upbm affinity estimate (log intensity, higher = more binding, comparable within an allelic series)
GCACCCCC	7.59 upbm affinity estimate (log intensity, higher = more binding, comparable within an allelic series)
CAGTTACG	8.1 upbm affinity estimate (log intensity, higher = more binding, comparable within an allelic series)
AGAGGGGG	7.67 upbm affinity estimate (log intensity, higher = more binding, comparable within an allelic series)
CTCCAGCC	7.62 upbm affinity estimate (log intensity, higher = more binding, comparable within an allelic series)
ACCAGCGG	7.78 upbm affinity estimate (log intensity, higher = more binding, comparable within an allelic series)
CGGCCCAG	7.67 upbm affinity estimate (log intensity, higher = more binding, comparable within an allelic series)
CGCTCCCC	7.7 upbm affinity estimate (log intensity, higher = more binding, comparable within an allelic series)
CCGCGGAC	7.67 upbm affinity estimate (log intensity, higher = more binding, comparable within an allelic series)
AGGGGGGC	7.47 upbm affinity estimate (log intensity, higher = more binding, comparable within an allelic series)
AGGCACGC	7.61 upbm affinity estimate (log intensity, higher = more binding, comparable within an allelic series)
CCCCCCAA	7.7 upbm affinity estimate (log intensity, higher = more binding, comparable within an allelic series)
GGATGGCC	7.67 upbm affinity estimate (log intensity, higher = more binding, comparable within an allelic series)
ACCCCCGC	7.68 upbm affinity estimate (log intensity, higher = more binding, comparable within an allelic series)
CAGTCGCA	7.88 upbm affinity estimate (log intensity, higher = more binding, comparable within an allelic series)
ACCGCGGT	7.92 upbm affinity estimate (log intensity, higher = more binding, comparable within an allelic series)
GCTTCGAC	7.79 upbm affinity estimate (log intensity, higher = more binding, comparable within an allelic series)
AGCGGGAC	7.69 upbm affinity estimate (log intensity, higher = more binding, comparable within an allelic series)
ACCGGTTA	8.11 upbm affinity estimate (log intensity, higher = more binding, comparable within an allelic series)
GCTCTGCC	7.75 upbm affinity estimate (log intensity, higher = more binding, comparable within an allelic series)
CAGCACCC	7.68 upbm affinity estimate (log intensity, higher = more binding, comparable within an allelic series)
GGCAGTTA	8.14 upbm affinity estimate (log intensity, higher = more binding, comparable within an allelic series)
CTTAATTC	9.14 upbm affinity estimate (log intensity, higher = more binding, comparable within an allelic series)
CCCGAGAG	7.83 upbm affinity estimate (log intensity, higher = more binding, comparable within an allelic series)
AGCCGGCG	7.63 upbm affinity estimate (log intensity, higher = more binding, comparable within an allelic series)
GCGCGAGC	7.76 upbm affinity estimate (log intensity, higher = more binding, comparable within an allelic series)

biological target: VAX1 (Homo sapiens, UniProt Q5SQQ9 86-172, T142I); assay: PBM; 200 nM protein, PBS; conditions: dsDNA, one strand shown
Sequence (Q5SQQ9 86-172 T142I): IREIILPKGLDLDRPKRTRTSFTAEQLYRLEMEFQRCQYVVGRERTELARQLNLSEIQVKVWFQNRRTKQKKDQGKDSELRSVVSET

Sequence	binding signal
CATATTAC	10.4 upbm affinity estimate (log intensity, higher = more binding, comparable within an allelic series)
GCTCTGCC	7.19 upbm affinity estimate (log intensity, higher = more binding, comparable within an allelic series)
AGCCGGCG	6.99 upbm affinity estimate (log intensity, higher = more binding, comparable within an allelic series)

biological target: ALX3 (Homo sapiens, UniProt O95076 139-225, N203S); assay: PBM; 200 nM protein, PBS; conditions: dsDNA, one strand shown
Sequence (O95076 139-225 N203S): as the sequence (O95076 139-225 L168Q) above, with Q30L, N65S counted along it

Sequence	binding signal
ACCCGGGT	7.9 upbm affinity estimate (log intensity, higher = more binding, comparable within an allelic series)
GCACCCCC	7.76 upbm affinity estimate (log intensity, higher = more binding, comparable within an allelic series)
CAGTTACG	8.08 upbm affinity estimate (log intensity, higher = more binding, comparable within an allelic series)
AATTGTCC	8.23 upbm affinity estimate (log intensity, higher = more binding, comparable within an allelic series)
AGAGGGGG	7.59 upbm affinity estimate (log intensity, higher = more binding, comparable within an allelic series)
AATATTAT	8.71 upbm affinity estimate (log intensity, higher = more binding, comparable within an allelic series)
CTCCAGCC	7.57 upbm affinity estimate (log intensity, higher = more binding, comparable within an allelic series)
ACCAGCGG	7.78 upbm affinity estimate (log intensity, higher = more binding, comparable within an allelic series)
ATATAATA	8.68 upbm affinity estimate (log intensity, higher = more binding, comparable within an allelic series)
CGGCCCAG	7.74 upbm affinity estimate (log intensity, higher = more binding, comparable within an allelic series)
CGCTCCCC	7.67 upbm affinity estimate (log intensity, higher = more binding, comparable within an allelic series)
CCGCGGAC	7.75 upbm affinity estimate (log intensity, higher = more binding, comparable within an allelic series)
ATAATATA	8.76 upbm affinity estimate (log intensity, higher = more binding, comparable within an allelic series)
AGGGGGGC	7.44 upbm affinity estimate (log intensity, higher = more binding, comparable within an allelic series)
AGGCACGC	7.64 upbm affinity estimate (log intensity, higher = more binding, comparable within an allelic series)
CCCCCCAA	7.81 upbm affinity estimate (log intensity, higher = more binding, comparable within an allelic series)
CGAAATCA	8.15 upbm affinity estimate (log intensity, higher = more binding, comparable within an allelic series)

Sequence	binding signal
GGATGGCC	7.67 upbm affinity estimate (log intensity, higher = more binding, comparable within an allelic series)
ACCCCCGC	7.73 upbm affinity estimate (log intensity, higher = more binding, comparable within an allelic series)
CAGTCGCA	7.8 upbm affinity estimate (log intensity, higher = more binding, comparable within an allelic series)
ACCGCGGT	7.86 upbm affinity estimate (log intensity, higher = more binding, comparable within an allelic series)
GCTTCGAC	7.83 upbm affinity estimate (log intensity, higher = more binding, comparable within an allelic series)
AGCGGGAC	7.73 upbm affinity estimate (log intensity, higher = more binding, comparable within an allelic series)
ATATTATA	8.69 upbm affinity estimate (log intensity, higher = more binding, comparable within an allelic series)
ACCGGTTA	8.2 upbm affinity estimate (log intensity, higher = more binding, comparable within an allelic series)
GCTCTGCC	7.71 upbm affinity estimate (log intensity, higher = more binding, comparable within an allelic series)
CAGCACCC	7.8 upbm affinity estimate (log intensity, higher = more binding, comparable within an allelic series)
GGCAGTTA	8.16 upbm affinity estimate (log intensity, higher = more binding, comparable within an allelic series)
CTTAATTC	8.4 upbm affinity estimate (log intensity, higher = more binding, comparable within an allelic series)
CCCGAGAG	7.85 upbm affinity estimate (log intensity, higher = more binding, comparable within an allelic series)
TTATTAAA	8.68 upbm affinity estimate (log intensity, higher = more binding, comparable within an allelic series)
AGCCGGCG	7.77 upbm affinity estimate (log intensity, higher = more binding, comparable within an allelic series)
GCGCGAGC	7.83 upbm affinity estimate (log intensity, higher = more binding, comparable within an allelic series)
